From PubChem BioAssay AID1259415 (National Center for Advancing Translational Sciences (NCATS), 2018) come the findings set out here.

“And” between values parts separate entries of the source, which are not always exact repeats. Identical values can stand only once. Screen size: about 410,000 compounds; about 18,000 (4.4%) were called active. Not shown: some 7% with an inconclusive outcome. No stated cut-off is given here; in the data, active means activity change below about -60%; inconclusive means no clear call, values can overlap the other calls; inactive means above about -39%. Shown is part of a subset that was picked to be rich in actives. Some structures have more than one record in an assay (separate samples or runs), and their calls can disagree.
On the % scale 0 is the no-effect control and ±100 the full control effect.

This experiment in a line: qHTS Assay for inhibitors of the human cytomegalovirus (HCMV). The note with it: HFF cells, HCMV-luciferase reporter, 72 h; at 57.5 µM; stronger effect = lower value. The essentials: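 Compounds were evaluated in HFFs infected with an HCMV luciferase reporter virus (MOI 1 PFU/cell). Luciferase in lysates collected 72 h post infection served as the replication measure.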
(In qHTS, concentration-response curves come from the screen itself.)
As to `Cc1ccc2nc(-c3ccccc3)c(CC3CCCCC3)n2c1`, the activity change, negative = inhibition was 43.3% (inactive).

As for `CCC1CCCCN1C(=O)Cn1c(=O)n(CCCCCC(=O)NCc2ccccc2)c(=O)c2sccc21` (centres undefined), the activity change, negative = inhibition is -18.6% (inactive). For `Cc1nnc(N/N=C/c2ccccn2)[nH]c1=O` the value was -97.8% (active); for `O=C(NCc1cccc(C(F)(F)F)c1)c1cccc(S(=O)(=O)N2CCN(Cc3ccccc3)CC2)c1`, 0.707% (inactive).

For the molecule `Cc1cc(C)n(CCNCc2c(C(=O)N3C[C@@H](C)O[C@@H](C)C3)nc3ccc(Cl)cn23)n1`, the activity change, negative = inhibition is 18.2% (inactive). In the case of `NN=C(NN=Cc1ccccc1)c1ccccc1`, the activity change, negative = inhibition was 49.5% (inactive). The same measure for `CC1(C)C(C=C(Cl)Cl)C1C(=O)NC(O)C(=O)c1ccccc1` (centres undefined): -33.9% (inactive); for `Brc1cccc(-c2nnn3c2nc(NC2CCCCC2)c2ccccc23)c1`: 34.7% (inactive). The same measure for `CC(C)[C@@H](C(=O)OCC(=O)c1ccc2c(c1)NC(=O)CO2)N1C(=O)c2ccccc2C1=O`: 43.1% (inactive); for `Cc1cc([N+](=O)[O-])ccc1NC1CCCC1`: -71.6% (active); for `COC(=O)[C@@H]1[C@@H](CO)[C@@H]2Cn3c(ccc(Br)c3=O)[C@H]1N2C(=O)c1cnccn1`: 13.3% (inactive). In the case of `COc1ccc(S(=O)(=O)N2CCC(C(=O)N3CCCC3)CC2)cc1C`, the activity change, negative = inhibition is 1.95% (inactive). Take `CCOC(=O)CNC(=O)c1cc2c(=O)n3cccc(C)c3nc2s1`: the activity change, negative = inhibition was 9.74% (inactive). For `Cc1ccc(Nc2nc3ccccc3nc2-n2nc(C)cc2C)c(Cl)c1` the value was 2.84% (inactive).

For the molecule `CCCCNc1ccc(-c2nc(-c3ccncc3)no2)cc1[N+](=O)[O-]`, the activity change, negative = inhibition is 14.6% (inactive). Take `Cc1ccc(NC(=O)N2CCC(c3nc4c(nnn4Cc4c(F)cccc4Cl)c(=O)[nH]3)CC2)cc1`: the activity change, negative = inhibition was -65.5% (active). On to `Cc1ccc(OCc2n[nH]c(=S)n2-c2ccccc2)cc1`, for which the activity change, negative = inhibition is -60.4% (active).

In the case of `C/C(=N/NS(=O)(=O)c1ccccc1)c1ccc(NC(=O)C(F)(F)F)cc1`, the activity change, negative = inhibition was 0.908% (inactive).

For the molecule `COc1ccc(C2Nc3ccccc3C(=O)N2c2ccc(Cl)cc2)cc1Cn1cc([N+](=O)[O-])cn1` (centres undefined), the activity change, negative = inhibition is 8.39% (inactive). For `COc1ccc(CCC(=O)NCCc2csc(-c3ccc(Cl)cc3)n2)cc1` the value was 7.81% (inactive).

For `COc1cccc(CNS(=O)(=O)c2ccc3c(c2)CC(C)N3C(=O)C2CCC2)c1` (centres undefined), the activity change, negative = inhibition is -33.4% (inactive) and -60.7% (active).

For `CC1(C)OC(=O)C2=C(C[C@@H](C3CC3)O[C@H]2c2ccc(Cl)cc2)O1`, the activity change, negative = inhibition was -11.9% (inactive). The same measure for `CCOC(=O)C1CCC(CN(Cc2ccc(OC)cc2)S(=O)(=O)c2ccc(F)c(C(=O)Nc3cc(C)ccc3C)c2)CC1` (centres undefined): -8.08% (inactive). Take `COc1ccc(-c2noc(CSc3nnc(-c4ccccc4)n3-c3ccc(F)cc3)n2)c(OC)c1`: the activity change, negative = inhibition was -21.4% (inactive).
